# Results from PubChem BioAssay AID1026 (Columbia University Molecular Screening Center, 2008).
# The source made the active and inactive calls. No rule for the calls is given here.
# Target: Bifunctional epoxide hydrolase 2 (Homo sapiens) (UniProt P34913)
# Test: sEH inhibitor concentration-response potency, dose response, biochemical, human sEH, fluorescence, Infinite200 (AID 1026)
# Conditions: recombinant human sEH, fluorogenic substrate, at 0.2 µM, stronger effect = higher value
# Sequence of Bifunctional epoxide hydrolase 2 (Homo sapiens) (P34913 whole entry, looked up): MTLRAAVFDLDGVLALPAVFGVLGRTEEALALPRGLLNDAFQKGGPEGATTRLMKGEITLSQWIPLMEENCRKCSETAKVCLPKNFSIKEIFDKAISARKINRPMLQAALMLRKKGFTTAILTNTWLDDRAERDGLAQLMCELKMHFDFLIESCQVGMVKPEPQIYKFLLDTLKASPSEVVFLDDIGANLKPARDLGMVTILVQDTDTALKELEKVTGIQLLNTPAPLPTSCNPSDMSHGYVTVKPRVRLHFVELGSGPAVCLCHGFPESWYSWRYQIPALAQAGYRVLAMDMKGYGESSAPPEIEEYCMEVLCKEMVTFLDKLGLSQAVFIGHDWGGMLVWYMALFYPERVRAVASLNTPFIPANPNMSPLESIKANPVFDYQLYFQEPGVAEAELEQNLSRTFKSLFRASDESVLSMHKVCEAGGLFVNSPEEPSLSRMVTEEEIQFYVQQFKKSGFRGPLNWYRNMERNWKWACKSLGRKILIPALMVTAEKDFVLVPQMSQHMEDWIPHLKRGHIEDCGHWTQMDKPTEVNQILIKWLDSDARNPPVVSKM
compound,measurement,value
CC(Cc1ccccc1)NC(=O)NC(C)Cc1ccccc1 (stereo unspecified),inhibition,71.6% (inactive)
